PubChem BioAssay AID817 (Emory University Molecular Libraries Screening Center, 2007)
The whole screen tested about 140,000 compounds, of which about 300 (0.21%) were called active.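 Rule for the calls: active = z-score above 3 at both the 24 hr and the 30 hr optical density reads; inactive = the rest, inconclusive results apart.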 For the sample, actives were picked, then their nearest neighbours and some compounds at random.

Assay: growth rescue of sdo1-depleted yeast, primary screen, S. cerevisiae, bone marrow failure model (AID 817);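 note: z-score against mean and SD of all compound wells on the same plate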
Settings: S. cerevisiae sdo1-depleted JHY4D growth rescue, at 10 µM, stronger effect = higher value, pdr5 snq2 efflux-pump mutant strain
[1] = OD600, measured here: growth rescue at 24 h

SMILES	z-score (OD600 30 h)	z-score [1]
CCCn1c(C)cc(/C=C(\C#N)C(=O)OCC(=O)Nc2cc(OC)c(OC)c(OC)c2)c1C	-0.22 (inactive)	-0.65
CCOc1ccc2c(=O)c(-c3ccc4c(c3)OCCCO4)c(C)oc2c1	0.07 (inactive)	-0.34
CS(=O)(=O)Nc1ccc(C(=O)N2CCCC2)cc1	8.85 (active)	8.64
O=C(NC(=S)N1CCN(Cc2ccccc2)CC1)c1ccccc1	0.36 (inactive)	0.18
Cc1cccc(N=C2NN=C(c3c[nH]c4ccccc34)CS2)c1	-1 (inactive)	-0.78
Clc1cccc(CN2COc3c(cc(Cl)c4cccnc34)C2)c1	-1.42 (inactive)	1.02
CCc1ccccc1NC(=O)CN(C)C(=O)COc1ccc(C)nc1[N+](=O)[O-]	-0.39 (inactive)	-0.24
CC(C)NC(=S)N1CCN(C(c2ccccc2)c2ccccc2)CC1	-1.16 (inactive)	-1.01
O=C(NN1C(=O)C2C3C=CC(O3)C2C1=O)c1ccncc1 (stereo not given)	0.24 (inactive)	-0.88
CCCn1c(=O)c2c(C(F)(F)F)cc(-c3cccs3)nc2n(CCC)c1=O	1.32 (inactive)	2.13
O=S(=O)(/N=C(/Nc1ccccn1)c1ccccc1)c1ccc(Cl)cc1	5.14 (active)	4.98
CCOC(=O)CNC(=O)/C=C/c1c(Cl)cccc1Cl	-0.54 (inactive)	-0.72
COc1ccc2c(c1)C(SCC(=O)NCc1ccccc1)CC(C)(C)O2 (stereo not given)	-0.16 (inactive)	-0.58
Cc1ccc2[nH]c(C(=O)O)c(NC(=O)c3ccccc3[N+](=O)[O-])c2c1	1.28 (inactive)	1.83
O=C(CSc1nnc(-c2ccncc2)o1)NCc1ccc(Cl)cc1	0.26 (inactive)	-0.05
CN(C)/C(=N\OC(=O)c1ccccc1)c1nonc1N	-0.17 (inactive)	0.24
CC(=O)COc1ccc2c(-c3ccccc3)cc(=O)oc2c1	-0.11 (inactive)	-0.39
FC(F)(F)c1cccc(N/N=C/c2ccccc2)c1	-1.78 (inactive)	-1.53
C[C@@H]1NC(=O)c2cc([N+](=O)[O-])cc(F)c2NCCC[C@@H](C(N)=O)NC(=O)[C@H](CC(N)=O)NC1=O	0.86 (inactive)	0.49
Cc1c(C(=O)NCCN2C(=O)S/C(=C\c3cccs3)C2=O)cccc1[N+](=O)[O-]	-0.51 (inactive)	-0.6

SMILES	z-score (OD600 30 h)	z-score [1]
CCC(C)C(=O)Nc1cc([N+](=O)[O-])ccc1Cl (stereo not given)	0.25 (inactive)	-0.26
CC(=O)c1cc(-c2ccccc2)n(CCC(=O)NC2CCCCCC2)c1C	-1.63 (inactive)	-1.27
Cc1c(Cl)cccc1NC(=O)Nc1ccc(C(=O)N2CCCC2)cc1	0.9 (inactive)	-0.18
Cc1cccc(C(=O)OCC(=O)Nc2sc3c(c2C#N)CCC3)c1	1.54 (inactive)	1.79
Cc1ccn(-c2cccc(-n3ccc(C)n3)n2)n1	-0.06 (inactive)	-0.3
C=CCNC(=O)c1ccccc1NC(=O)c1ccc(Cl)c(S(=O)(=O)Nc2cccc(C)c2C)c1	-0.47 (inactive)	0.23
CN(C)c1ccc(Nc2c3c4c(cccc4n(C)c2=O)C(=O)c2ccccc2-3)cc1	12.3 (active)	10.3
Cc1nc2scc(-c3cccs3)c2c(=O)n1N	0.14 (inactive)	-0.79
C=CCn1c(SCc2ccc(Cl)c(Cl)c2)nnc1C(CO)NC(=O)c1ccc(OC)cc1 (stereo not given)	0.22 (inactive)	-0.41
NC(=O)CCC(NS(=O)(=O)c1ccc(Cl)cc1)C(=O)NCc1ccccc1Cl (stereo not given)	-0.28 (inactive)	-1.21
Cc1cccc(Nc2nc3c(S(=O)(=O)c4ccccc4)nnn3c3ccccc23)c1C	2.09 (inactive)	3.12
COc1cc(CC(=O)N/N=C/c2ccccc2)c([N+](=O)[O-])cc1OC	0.66 (inactive)	0.79
Cc1ccc(/C=N/NC(=O)CNC(=O)COc2ccccc2)o1	1.11 (inactive)	1.1
CC(NC(=S)Nc1ccccc1)C1COc2ccccc2O1 (stereo not given)	-0.7 (inactive)	0.37
O=C(NCc1cccs1)C(=O)NCC1OCCCN1S(=O)(=O)c1ccc(F)cc1 (stereo not given)	-0.71 (inactive)	-1.35
Cc1ccc(Sc2ccncc2S(N)(=O)=O)cc1	1.59 (inactive)	0.76
CCC(=O)Nc1nc(OC)cc(OC)n1	0.5 (inactive)	-0.32
COc1ccc(-c2noc(-c3cccc(OC)c3OC)n2)cc1OC	0.11 (inactive)	0.39
COc1ccc(C2=NN(C(=O)c3cccnc3)C(c3ccccc3)C2)cc1 (stereo not given)	-0.64 (inactive)	-0.53
O=C(NC(=S)Nc1ccc2oc(=O)ccc2c1)c1ccc(-c2cccc(Cl)c2Cl)o1	-0.64 (inactive)	0.44
